Rab9 prom act: Rab9 promoter activation; Huh7 Rab9 promoter-luciferase reporter, luminescence, 24 h; 320,000 tested, 2.8% active; Potency, µM (doses to about 9.22 µM), inactives show top-dose activation, negative = inhibition, usual class: activators; note: % of control where 0% means no effect; nearly all actives have a fitted effect of over 60% in size
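Luminescence read-out: Huh7 cells stably expressing Rab9-luciferase, treated 24 h with compound at 37 °C, then lysed with luciferase reagent for 10 min at ambient before reading.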
NPC1 promoter act: activates the NPC1 promoter | Huh7 NPC1 promoter luciferase reporter, 24 h | Potency, µM (highest dose often 9.22 µM), inactives show at the top dose activation, actives largely listed as activators | 320,000 tested, 2.4% active | AID 485313; note: % of control where 0% means no effect; nearly all actives have a fitted effect of over 60% in size
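Luminescence from an NPC1 promoter-driven luciferase reporter in stably transfected Huh7 cells was measured after 24 h compound treatment at 37 °C, followed by 10 min ambient incubation with luciferase detection reagent.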
KinaseGlo FLuc: blocks Kinase-Glo luciferase, a counter-screen artifact | Q27757 | Kinase-Glo luciferase, ATP luminescence, 8 min | Potency, µM (highest dose often 38.3 µM), for the others: at the top dose activity change, negative = inhibition, hits mostly inhibitors | 200,000 tested, 0.28% active | AID 1379; note: % is set by controls: 0 for no effect and ±100 for the full control effect; nearly all actives have a fitted effect of over 60% in size
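Inhibition of Kinase-Glo luciferase light generation was assessed at 10 uM ATP in pH 7.2 imidazole buffer, with luminescence measured after eight minutes at ambient temperature.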
SMN2 splice enh: increases expression of the SMN2 splice variant | 210,000 tested, 2.8% active | HEK293 SMN2-luciferase splicing reporter, luminescence, 30-36 h | Potency, µM (series often up to 46.1 µM), for the others: at the top dose activity change, positive = activation, most hits filed as activators; note: % of control where 0% means no effect; nearly all actives have a fitted effect of over 55% in size
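qHTS luciferase splicing reporter: luminescence rises when SMN2 exon 7 is included in transfected HEK293 cells. Compound exposure lasted 30-36 h at 37C, with 4.5 mM final sodium butyrate as control, followed by a ONE-Glo read.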
ELG1 genotoxic: genotoxicity induction in ELG1-luciferase HEK293T cells. AID 504466. HEK293T ELG1-luciferase reporter, luminescence, 16 h. 330,000 tested, 1.3% active. Potency, µM (highest dose often 46 µM), without a hit: at the highest dose activity change, positive = activation, usual class: activators; note: % of control where 0% means no effect; nearly all actives have a fitted effect of over 60% in size
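Genotoxic stress is detected as increased luminescence from luciferase-tagged ELG1 in HEK293T cells, measured with ONE-Glo after a 16 hr treatment at 37 °C.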
FLuc modulator: firefly luciferase modulation, counter-screen for miR-21 project; purified FLuc, Km substrates, luminescence inhibition; Potency, µM (titrated, usually from 57.5 µM), without a hit: top-dose activity change, negative = inhibition, most hits filed as inhibitors; 360,000 tested, 6.9% active;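 note: plate controls were vehicle for no effect and reference inhibitor for full effect; nearly all actives have a fitted effect of over 55% in size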
Target sequence (P08659 whole entry, looked up): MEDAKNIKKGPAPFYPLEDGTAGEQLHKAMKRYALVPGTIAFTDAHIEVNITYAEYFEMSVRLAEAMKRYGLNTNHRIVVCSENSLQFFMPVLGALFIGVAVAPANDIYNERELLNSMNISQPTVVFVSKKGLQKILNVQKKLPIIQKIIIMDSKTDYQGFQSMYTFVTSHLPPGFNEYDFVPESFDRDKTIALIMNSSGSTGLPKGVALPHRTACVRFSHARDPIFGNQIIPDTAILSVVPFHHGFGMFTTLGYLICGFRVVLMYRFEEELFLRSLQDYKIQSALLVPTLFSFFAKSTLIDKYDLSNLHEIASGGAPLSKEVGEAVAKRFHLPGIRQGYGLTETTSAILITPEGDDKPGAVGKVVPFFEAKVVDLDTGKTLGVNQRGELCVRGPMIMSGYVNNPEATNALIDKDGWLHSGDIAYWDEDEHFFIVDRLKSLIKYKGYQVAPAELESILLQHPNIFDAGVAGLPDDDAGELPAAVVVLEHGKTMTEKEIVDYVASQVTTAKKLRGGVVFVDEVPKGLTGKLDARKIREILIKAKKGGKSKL
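Purified P. pyralis luciferase, 10 nM final, with Km-level 10 uM D-luciferin and 10 uM ATP in 50 mM Tris acetate pH 7.5, 10 mM Mg acetate, 0.01% Tween-20, 0.05% BSA; 6-point qHTS titration about 60 µM downward; luminescence read.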
Numbers without * were called inactive; ? = inconclusive; . = not tested or not shown; [ ] = dose if it differs, or a comment. Most compounds without a hit are left out; they make up all but 7.5% or so of the library. Calls come from the whole dose curve; as a rule, active = well fitted curve in the direction sought with a large enough effect; inconclusive = small, poorly fitted or top-dose-only effect, or another doubt; inactive = no such curve, though single readings can be large; an effect the other way counts as inactive or inconclusive. Potency is the fitted concentration of half-maximal effect.

SMILES	Rab9 prom act	NPC1 promoter act	KinaseGlo FLuc	SMN2 splice enh	ELG1 genotoxic	FLuc modulator
Cc1ccc(NC(=O)C2COc3ccccc3O2)c(C)c1 (centres undefined)	3.8%	26.7%	.	.	10.8%	?
COc1ccc(N(CC(=O)NCc2ccc3c(c2)OCO3)C(=O)c2csnn2)cc1	21.4%	16.8%	.	.	11.1%	-11.6%
O=C(COc1ccccc1)OCC(=O)c1ccc(O)cc1O	2.7%	-8.7%	.	.	0.5%	?
Nc1nc(-c2cccnc2)nc2sc3c(c12)CCCC3	3.16µM*	2µM*	-5.9%	11.2µM*	7.3µM*	1.07µM*
c1ccc(COc2ccc(OCCCN3CCCCC3)cc2)cc1	3.16µM*	?	-5.2%	?	7.94µM*	13.5µM*
COc1cc(C(=O)Nc2ccc(C)cn2)ccc1OCC(=O)N1CCOCC1	2.1%	1.7%	.	.	6.8%	16.9µM*
O=C(CSc1ccccn1)Nc1ccc(NC(=O)CSc2ccccn2)cc1	0.1%	-5.2%	-1.6%	-1.5%	1.5%	-9.2%
CCC(C)(C)NC(=O)/C=C/c1cnc2ccccc2n1	?	29.1%	1.3%	?	?	10.7µM*
COc1cc(NC(=O)CSc2nnc(C)n3c2cc2oc(C)cc23)cc(OC)c1	.	.	.	.	.	-3.2%
Cc1cc(C)c(C)c(S(=O)(=O)NCCCn2ccnc2)c1C	-0.8%	-6.3%	.	.	-5.5%	0.3%
Cc1ccccc1C(=O)N/N=C/c1cccc2ccccc12	-3.6%[1.84 µM]	15.2%	.	.	15.7%	5.36µM*
CCOc1ccccc1-c1ccc(C(=O)O)s1	.	.	4.1%[39.9 µM]	.	.	.
COCCCN(C(C)=O)c1nc(-c2ccccc2)cs1	?	28.9%	-3.6%	.	13µM*	?
COc1ccc(-c2csc(N3N=C(C)C(C)C3=O)n2)cc1 (centres undefined)	4.47µM*	?	-3.9%	?	8.6%	8.49µM*
CSc1ccccc1NC(=O)CSCc1ccc(C)cc1	2.6%	-18.3%	1.1%	-13.9%	-2.4%	-10.8%
O=C(NCCC1=CCCCC1)NC1CCCCC1	0.794µM*	1.41µM*	0.4%	7.08µM*	?	6.75µM*
O=[N+]([O-])c1cccc(-c2nc(NCc3ccccc3)c3ccccc3n2)c1	13.6%	-2.9%	1.3%	-15.9%	1.9%	0.0%
CC(=O)Nc1ccc(C(=O)CSc2nnc3ccc4ccccc4n23)cc1	.	.	.	.	.	4.6%
COc1ccc(C(=O)/C=C/c2ccc(C)cc2)c(OC(=O)c2ccc([N+](=O)[O-])cc2)c1	21.2%	25.5%	0.8%	4.6%	6.1%	6.75µM*
CC(=O)Cc1nsc(NC(=O)c2ccc(-c3ccc(Cl)c(Cl)c3)o2)n1	-2.2%	-1.0%	2.7%	3.0%	-3.1%	10.7µM*
Cc1ccc(NC(=O)C2CCN(c3nn4cc(-c5ccc(C)cc5)nc4s3)CC2)cc1	.	.	.	.	.	32.3%
CN(c1ccccc1)S(=O)(=O)c1nnc(NC(=O)c2ccccc2)s1	.	.	.	.	.	0.19µM*
CCc1c(-c2ccccc2)nc2sc3c(c2c1N)CCCC3	?	26.2%	.	.	-4.1%	1.69µM*
CCSc1cc(C)nc2c(-c3ccc(Cl)cc3)c(C)nn12	-1.5%	-2.7%	-4.6%	-12.5%	0.5%	-0.6%
COc1ccc2c(c1)c(=O)oc1c(C)c(OCc3ccc(C(=O)O)cc3)ccc12	6.8%	-4.7%	.	.	2.7%	23.9µM*
SMILES	Rab9 prom act	NPC1 promoter act	KinaseGlo FLuc	SMN2 splice enh	ELG1 genotoxic	FLuc modulator
COc1ccccc1NC(=O)c1c(O)c2ccccc2[nH]c1=O	?	1.26µM*	.	.	7.6%	?
Cc1ccc(NC(=O)C2COc3ccccc3O2)cc1 (centres undefined)	3.55µM*	2.82µM*	.	.	?	23.9µM*
c1ccc(CCNc2ccccn2)nc1	.	.	-8.2%[7.66 µM]	1.1%[9.22 µM]	.	.
CSc1ncccc1C(=O)Nc1ccc2nc(C)sc2c1	0.6%	22.8%	.	.	12.4%	16.9µM*
Cc1nc2nc(-c3ccccc3)cn2nc1C	.	.	10µM*	8.91µM*	.	2.39µM*
CCOC(=O)c1cccc(NC(=O)c2cc3ccccc3o2)c1	1.26µM*	?	.	.	-4.5%	5.36µM*
COc1ccc2oc(-c3ccc(C)c(NC(=O)c4ccc(-c5ccccc5[N+](=O)[O-])o4)c3)nc2c1	.	.	.	5.6%	.	?
Oc1ccc(Cl)cc1N=Nc1ccccc1	0.0%	-26.5%	.	.	6.8%	13.5µM*
CCOC(=O)N1CCc2c(sc(NCc3ccc(OC)c(OC)c3OC)c2C(=O)Nc2ccc(OC)cc2OC)C1	.	.	.	.	.	15.1µM*
Cc1nc2ccccn2c1C(=O)N/N=C/c1ccc2c(c1)OCO2	21.2%	14.9%	-6.0%	?	?	12µM*
CCN(Cc1ccccc1)S(=O)(=O)c1c(C)[nH]c(C)c1C(=O)N1CCCCC1	2.3%	1.3%	.	.	-2.4%[9.26 µM]	0.9%
COc1ccccc1N(CC(O)CN1CCC(C)CC1)S(=O)(=O)c1ccccc1 (centres undefined)	4.7%	-3.8%	.	.	1.7%	-1.0%
Fc1ccc(N2CCN(Cc3ccccn3)CC2)cc1	9.0%	-7.3%	-1.8%	-5.3%	-2.2%	0.4%
O=C(N/N=C/c1c[nH]c2ccccc12)c1ccc([N+](=O)[O-])cc1Cl	0.0%	-7.4%	.	.	-0.8%	?
CCN(c1ccccc1)S(=O)(=O)c1nnc(NC(=O)c2ccccc2)s1	.	.	.	.	.	2.39µM*
Cc1ccc(C(=O)/C=C/c2ccccc2)o1	-4.4%	-3.5%	-7.7%	-21.7%	-1.0%	2.39µM*
COC(=O)Cc1c(C)c2ccc(OC(=O)c3ccco3)cc2oc1=O	1.2%	-0.3%	-1.1%	-3.6%	4.2%	16.9µM*
CCN(CC)c1ccc(/C=C2\C(=O)c3ccc(C(=O)O)cc3C2=O)cc1	-5.1%	1.2%	-23.7%	-8.9%	?	0.379µM*
FCCCOc1ccc(-c2nccc(-c3ccccn3)n2)cc1	-0.8%	-1.1%	.	.	?	19µM*
NC(=O)c1ccsc1NC(=O)C1CCCCC1	-7.2%	6.6%	-1.7%	-15.9%	15.0%	-20.5%
O=C(/C=C/c1c(F)cccc1Cl)Nc1ccncc1	?	29.2%	-0.4%	-22.6%	15.7%	7.57µM*
COc1ccc(/C=C\C(=O)NCC(=O)N/N=C/c2cccc(OC)c2O)cc1	-0.6%	1.9%	.	.	-2.4%[9.26 µM]	-3.8%
O=C(CSc1nnc(-c2ccccn2)o1)Nc1ccccc1	2.51µM*	2.51µM*	0.1%	11.2µM*	?	-16.0%
Cc1ccc(C)c(NC(=O)Cn2c(=O)oc3cc(S(=O)(=O)NCc4ccccc4)ccc32)c1	.	.	.	-18.5%	.	?
Cc1ccn2c(c1)nc(=O)c1cc(S(=O)(=O)N3CCCCC3)ccc12	?	-2.2%	.	.	0.2%	-0.5%

Screening results as filed in PubChem BioAssay.
